# FLuc inh-1 = Photinus pyralis luciferase inhibition; purified P. pyralis luciferase, luminescence, biochemical; Potency, µM (top dose mostly 115 µM), usual class: inhibitors; P08659; actives 2.5% (n = 76,000); further: on the % scale 0 is the no-effect control and ±100 the full control effect; nearly all actives have a fitted effect of over 65% in size
# Target sequence (P08659 whole entry, looked up): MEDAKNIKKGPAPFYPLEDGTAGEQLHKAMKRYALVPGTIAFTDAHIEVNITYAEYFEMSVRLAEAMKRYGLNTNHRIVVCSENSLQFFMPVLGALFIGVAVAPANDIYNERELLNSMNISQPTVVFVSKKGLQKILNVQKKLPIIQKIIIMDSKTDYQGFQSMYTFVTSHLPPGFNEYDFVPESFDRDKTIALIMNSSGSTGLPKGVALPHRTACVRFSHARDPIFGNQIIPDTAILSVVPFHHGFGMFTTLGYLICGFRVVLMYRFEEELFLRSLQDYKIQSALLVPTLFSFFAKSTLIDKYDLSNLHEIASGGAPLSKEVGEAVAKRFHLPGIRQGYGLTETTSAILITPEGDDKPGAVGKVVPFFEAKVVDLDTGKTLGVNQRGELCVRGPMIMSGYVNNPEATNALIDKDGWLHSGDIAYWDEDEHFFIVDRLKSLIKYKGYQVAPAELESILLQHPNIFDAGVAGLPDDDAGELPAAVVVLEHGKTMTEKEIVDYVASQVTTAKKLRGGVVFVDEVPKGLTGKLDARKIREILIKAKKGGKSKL
#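 FLuc 10nM, D-luciferin 10uM, ATP 10uM, Mg acetate 10mM, Tris acetate pH 7.5, Tween/BSA; cpd qHTS; enzyme added last; CCD luminescence.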
# NPR1 antag = antagonists of human natriuretic peptide receptor Npr1; P16066; HEK293 hNpr1 GloSensor cGMP, ANP-stimulated luminescence; Potency, µM (highest dose often 46.3 µM), for the others: at the highest dose activity change, negative = inhibition, actives largely listed as inhibitors; actives 1.6% (n = 76,000); AID 1347048; calls by dose curve; further: on the % scale 0 is the no-effect control and ±100 the full control effect; nearly all actives have a fitted effect of over 60% in size
#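 Compound pre-incubated 30 min at room temperature on GloSensor-loaded HEK293 cells stably carrying hNpr1 and the pGS-40F cGMP biosensor. Stimulation uses hNppA at 0.1 nM final; luminescence is taken at baseline and 20 min post-agonist.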
# 3T3 cytotox = NIH 3T3 cell cytotoxicity; NIH 3T3 viability, CellTiter-Glo ATP luminescence, 48-72 h; actives 4.3% (n = 94,000); Potency, µM (top dose mostly 96.7 µM), for the others: top-dose activity change, negative = cytotoxicity, usual class: inhibitors; further: on the % scale 0 is the no-effect control and ±100 the full control effect; nearly all actives have a fitted effect of over 55% in size
#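 Cytotoxicity was measured by CellTiter-Glo ATP luminescence after 48 or 72 h compound exposure at 37 °C. Mouse NIH 3T3 fibroblasts were seeded at 400 cells/well and dosed by 23 nL pin transfer.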
# HEK cytotox = cytotoxic compounds in HEK 293 cells; actives 6.6% (n = 94,000); Potency, µM (doses to about 115 µM), inactives show at the highest dose activity change, negative = cytotoxicity, most hits filed as inhibitors; HEK 293 viability, ATP luminescence (CellTiter-Glo), 48-72 h; further: on the % scale 0 is the no-effect control and ±100 the full control effect; nearly all actives have a fitted effect of over 60% in size
#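 HEK 293 seeded at 250 cells/well receive compound via pintool. After 48 or 72 hr at 37 degree Celsius, 5% CO2 and 95% humidity, CellTiter-Glo is dispensed and luminescence read following 10 min at room temperature.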
# FLuc SDR no ATP = binders stabilizing firefly luciferase, without ATP | Potency, µM (top dose mostly 32.7 µM), for inactives: at the top dose activation (signal gain), actives largely listed as activators | shares compounds with FLuc inh-1 | Purified FLuc-C-HiBiT, Nano-Glo HiBiT luminescence, no ATP | actives 7.8% (n = 1,300); further: nearly all actives have a fitted effect of over 55% in size
# FLuc SDR ATP = stabilizes firefly luciferase with ATP present; purified FLuc-C-HiBiT + ATP, HiBiT complementation luminescence; Potency, µM (titrated, usually from 32.7 µM), for the others: top-dose activation (gain of signal), most hits filed as activators; actives 8.7% (n = 1,300); AID 1963319; shares compounds with FLuc inh-1;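 further: signal reports ligand binding via conformational change of the enzyme rather than luciferase catalysis; % of control where 0% means no effect; nearly all actives have a fitted effect of over 55% in size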
# FLuc inh-2 = firefly luciferase enzyme inhibition; actives 42% (n = 1,300); purified FLuc-C-HiBiT enzyme, luciferin luminescence; Potency, µM (titrated, usually from 32.7 µM), without a hit: top-dose activity change, negative = inhibition, hits mostly inhibitors; shares compounds with FLuc inh-1; further: on the % scale 0 is the no-effect control and ±100 the full control effect; nearly all actives have a fitted effect of over 70% in size
# An asterisk follows results filed as active; i = inactive; ? = inconclusive; . = no result shown; [ ] = another dose, or the depositor's remark. Hits are enriched below; roughly 11% of the tested compounds scored in any of these assays. Unless noted, the call rests on the fitted dose curve; in most records, active means well fitted curve in the direction sought with a large enough effect; inconclusive means small, poorly fitted or top-dose-only effect, or another doubt; inactive means no such curve, though single readings can be large; an effect the other way counts as inactive or inconclusive. Potency means the concentration at half of the fitted maximal effect.
SMILES,FLuc inh-1,NPR1 antag,3T3 cytotox,HEK cytotox,FLuc SDR no ATP,FLuc SDR ATP,FLuc inh-2
COc1ccc(-c2cc3nc4c(c(=O)n3[nH]2)CN(C(=O)NCc2ccco2)CC4)cc1,7.1µM*,-2%,?,?,?,14%,11µM*
Cc1ccccc1CC(=O)N1CCCn2cc(-c3cccc(C#N)c3)nc21,?,4%,-10%,?,.,.,.
NC(=O)C1CCN(c2ncnc3c2cnn3-c2ccccc2)CC1,.,.,.,.,15%,12%,-9%
COc1ccc2nc(-c3ccc(Oc4ccccc4)cc3)sc2c1,.,.,.,.,28%,?,11µM*
CNc1nccc(N2CCC(CC(=O)NCCCN3CCC(C)CC3)CC2)n1,i,-3%,?,?,.,.,.
CC(=O)N1CCc2ccc(C(=O)NC3CCCCCC3)cc21,0.35µM*,14µM*,?,?,?,11µM*,6.2µM*
CCN(C(=O)CCC(=O)N1CCC(C)(c2noc(-c3ccccn3)n2)CC1)c1ccccc1,i,-1%,5%,?,.,.,.
CC(=O)Nc1ccc(S(=O)(=O)N[C@H]2C[C@@H](c3nc(-c4ccc(F)cc4)no3)N(C)C2)cc1,i,?,-28%,?,.,.,.
O=C(NCc1ccc2c(c1)OCO2)C1CCN(c2cc(C(F)(F)F)ncn2)CC1,10µM*,?,?,?,16%,17%,?
O=[S+]([O-])(NC1CCN(c2nc3ncccc3o2)C1)c1cccc(C(F)(F)F)c1 (centres undefined),.,.,-30%,-11%,.,.,.
Nc1ccc2nc(-c3ccc(O)cc3)sc2c1,.,.,.,.,3.9µM*,?,0.62µM*
Clc1cccc(-n2ncc3c(N4CCC(Cc5ccccc5)CC4)ncnc32)c1,.,.,.,.,10%,7%,-4%
O=C(Cc1ccccn1)NCCNC(=O)c1cccc(-c2ccsc2)c1,.,.,-19%[138 µM],-30%[172 µM],.,.,.
Cc1nc(-c2ccc(F)cc2)n(CC(=O)NCc2ccc(F)cc2)c(=O)c1CCO,i,-2%,-25%,-9%,.,.,.
COc1ncccc1C(=O)N1CCc2onc(-c3cccc4ccccc34)c2C1,i,5%,-24%,?,.,.,.
Cc1cc2nc(-c3cccc(NC(=O)COc4ccc(C(C)C)cc4)c3)oc2cc1C,.,.,.,.,28%,?,?
O=C(Nc1cc(-c2ccccn2)nn1-c1ccccc1)c1ccccc1F,.,.,-26%,?,.,.,.
O[C@H]1CC[C@@H](Cc2cc(COc3ccccc3)on2)O[C@@H]1CNC1CCOCC1,i,-1%[70.6 µM],-16%[174 µM],-6%[172 µM],.,.,.
O=C(Nc1ccc(-c2nc3ccccc3s2)c(O)c1)c1ccccc1F,.,.,.,.,14%,11%,-16%
COc1cccc(-n2nnc(-c3nc(-c4ccccc4F)no3)c2C)c1,.,.,.,.,18%,?,5.6µM*
Cc1ccc(C2Cn3nnc(C(=O)N4CCC(C(=O)Nc5ccccc5)CC4)c3CO2)cc1 (centres undefined),13µM*,-3%,5%,12%,13%,?,?
Fc1ccc(Nc2ncc(-c3cccnc3)c3c2OCC3)cc1,11µM*,-18%[70.6 µM],?,-11%[172 µM],19%[49.3 µM],14%[49.3 µM],?
COc1ccc(-c2noc([C@@H]3C[C@@H](O)CN3Cc3cccs3)n2)cc1,14µM*,-14%[70.6 µM],-36%[174 µM],-22%[172 µM],10%[49.3 µM],9%[49.3 µM],?
O=C(O)c1ccc(-c2noc(-c3ccc(Cl)cc3)n2)cc1,.,.,.,.,?,1.4µM*,0.79µM*
COc1ccc(NC(=O)c2c(C)nc3n2CCC(Nc2ccc(F)cc2)C3)cn1 (centres undefined),i,8%[70.6 µM],?,-26%[172 µM],.,.,.
SMILES,FLuc inh-1,NPR1 antag,3T3 cytotox,HEK cytotox,FLuc SDR no ATP,FLuc SDR ATP,FLuc inh-2
NC(=O)[C@@H]1CCCN1C(=O)c1ccc2oc(-c3cccc(F)c3)nc2c1,11µM*,3%,?,?,17%,16%,-19%
O=C(NCC1CCN(c2cc(-c3ccc(F)cc3)[nH]n2)CC1)c1cc(C2CC2)[nH]n1,?,-27%,?,?,.,.,.
CN(C)C1CCN(c2ncnc3c2cnn3-c2ccccc2)CC1,.,.,.,.,13%,11%,-6%
Cn1cc(-c2cccc(COc3ccc4c(cnn4CC[S+](C)(=O)[O-])c3)c2)cn1,5.6µM*,?,?,?,25%[49.3 µM],?,?
Cc1nc(CN2Cc3nc(-c4ccccc4)ccc3OCC2=O)cs1,i,5%[70.6 µM],?,-24%[172 µM],.,.,.
O=C(O)CCn1ncc2cc(OCc3ccc(-c4cccc(CO)c4)cc3)ccc21,20µM*,-5%[70.6 µM],?,-7%[172 µM],0%[49.3 µM],1%[49.3 µM],?
CCc1ccc(C(=O)Nc2ccc3c(N4CCOCC4)ncnc3c2)cc1,10µM*,2%,8.9µM*,?,?,?,7.9µM*
COC(=O)c1c(-c2cccs2)csc1NC(=O)c1ccc(C)cc1,.,.,.,.,11%,8%,?

# High-throughput results (PubChem BioAssay)
